Results taken from PubChem BioAssay AID1159580 (chemical genetic matrix, 2015).
The whole screen tested about 5,500 compounds, of which about 2,000 (36%) were called active. About 18% were inconclusive and are not listed. No stated cut-off is given here; in the data, active means normalized growth mostly below about 0.91 (no sharp cut-off); inconclusive means no clear call, values can overlap the other calls; inactive means mostly above about 0.92. The list shows a part of the results.

Test: chemical genetic growth profiling, strain panel (AID 1159580);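 further: tested at 20 µM; growth read once vehicle control cultures reached saturation at 30 °C; 1 = growth at the plate median or of vehicle wells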
Conditions: S. cerevisiae deletion strains, growth OD

Measured: normalized growth

Nc1nc2c(nc(Br)n2C2OC3COP(=O)(O)O[C@@H]3C2O)c(=O)[nH]1 (stereo partly specified)
inactive: locus YAL040C, strain CLN3, stronger effect = lower value 0.947 | locus YDR363W, strain ESC2, stronger effect = lower value 0.993 | locus YER002W, strain NOP16, stronger effect = lower value 1.02 | locus YGR229C, strain SMI1, stronger effect = lower value 1.02 | locus YMR307W, strain GAS1, stronger effect = lower value 0.998 | locus YNL153C, strain GIM3, stronger effect = lower value 1.05 | locus YNL175C, strain NOP13, stronger effect = lower value 1.02 | locus YNL197C, strain WHI3, stronger effect = lower value 1.01 | locus YNL224C, strain SQS1, stronger effect = lower value 1.02 | locus YOR083W, strain WHI5 (second series), stronger effect = lower value 1.02

COc1cc(OC)cc(/C(N)=N\O)c1
active: locus YLR113W, strain HOG1, stronger effect = lower value 0.847
inactive: locus YAR019C, strain CDC15, stronger effect = lower value 0.981 | locus YBL105C, strain PKC1, stronger effect = lower value 0.99 | locus YBR135W, strain CKS1, stronger effect = lower value 0.986 | locus YBR136W, strain MEC1, stronger effect = lower value 0.975 | locus YBR160W, strain CDC28, stronger effect = lower value 0.993 | locus YDL017W, strain CDC7, stronger effect = lower value 0.989 | locus YDL028C, strain MPS1, stronger effect = lower value 0.982 | locus YDL101C, strain DUN1, stronger effect = lower value 0.992 | locus YDL108W, strain KIN28, stronger effect = lower value 0.982 | locus YDL132W, strain cdc53, stronger effect = lower value 0.997 | locus YDL214C, strain PRR2, stronger effect = lower value 0.956 | locus YDR052C, strain DBF4, stronger effect = lower value 0.991 | locus YDR054C, strain cdc34, stronger effect = lower value 0.992 | locus YDR226W, strain ADK1, stronger effect = lower value 0.994 | locus YDR477W, strain SNF1, stronger effect = lower value 0.958 | locus YER123W, strain YCK3, stronger effect = lower value 0.927 | locus YER133W, strain GLC7, stronger effect = lower value 0.971 | locus YFL009W, strain cdc4, stronger effect = lower value 0.991 | locus YFL029C, strain CAK1, stronger effect = lower value 0.975 | locus YFR003C, strain YPI1, stronger effect = lower value 0.99 | locus YFR019W, strain FAB1, stronger effect = lower value 0.961 | locus YFR028C, strain CDC14, stronger effect = lower value 0.994 | locus YGR040W, strain KSS1, stronger effect = lower value 0.959 | locus YGR052W, strain FMP48, stronger effect = lower value 1.02 | locus YGR092W, strain DBF2, stronger effect = lower value 0.943 | locus YHR030C, strain SLT2, stronger effect = lower value 0.874 | locus YHR079C, strain IRE1, stronger effect = lower value 0.909 | locus YHR082C, strain KSP1, stronger effect = lower value 0.994 | locus YHR205W, strain SCH9, stronger effect = lower value 0.891 | locus YIL147C, strain SLN1, stronger effect = lower value 0.963 | locus YJL095W, strain BCK1, stronger effect = lower value 0.875 | locus YJL128C, strain PBS2, stronger effect = lower value 0.967 | locus YJL157C, strain FAR1, stronger effect = lower value 0.983 | locus YJR016C, strain ILV3, stronger effect = lower value 0.997 | locus YJR066W, strain TOR1 (second series), stronger effect = lower value 0.929 | locus YJR066W, strain TOR1, stronger effect = lower value 0.966 | locus YKL048C, strain ELM1, stronger effect = lower value 0.962 | locus YKL067W, strain YNK1, stronger effect = lower value 0.961 | locus YKL101W, strain HSL1, stronger effect = lower value 0.925 | locus YKL193C, strain SDS22, stronger effect = lower value 0.992 | locus YKL203C, strain TOR2, stronger effect = lower value 1.01 | locus YLR133W, strain CKI1, stronger effect = lower value 0.958 | locus YLR403W, strain SFP1, stronger effect = lower value 0.937 | locus YML070W, strain DAK1, stronger effect = lower value 0.943 | locus YMR001C, strain CDC5, stronger effect = lower value 0.991 | locus YMR205C, strain PFK2 (second series), stronger effect = lower value 0.963 | locus YMR277W, strain FCP1, stronger effect = lower value 0.997 | locus YNL006W, strain LST8, stronger effect = lower value 0.993 | locus YNL020C, strain ARK1, stronger effect = lower value 0.959 | locus YNL161W, strain CBK1, stronger effect = lower value 0.988 | locus YNL183C, strain NPR1, stronger effect = lower value 0.95 | locus YNL207W, strain RIO2, stronger effect = lower value 0.988 | locus YNL222W, strain SSU72, stronger effect = lower value 0.991 | locus YNL307C, strain MCK1 (second series), stronger effect = lower value 0.951 | locus YOL078W, strain AVO1, stronger effect = lower value 0.991 | locus YOL136C, strain PFK27, stronger effect = lower value 0.955 | locus YOR061W, strain CKA2, stronger effect = lower value 0.925 | locus YOR119C, strain RIO1, stronger effect = lower value 0.983 | locus YOR231W, strain MKK1, stronger effect = lower value 0.904 | locus YOR329C, strain SCD5, stronger effect = lower value 0.987 | locus YPL031C, strain PHO85, stronger effect = lower value 0.958 | locus YPL153C, strain RAD53, stronger effect = lower value 0.943 | locus YPL204W, strain HRR25, stronger effect = lower value 0.973 | locus YPL209C, strain IPL1, stronger effect = lower value 0.988 | locus YPL256C, strain CLN2, stronger effect = lower value 0.891 | locus YPR025C, strain CCL1, stronger effect = lower value 0.986 | locus YPR106W, strain ISR1, stronger effect = lower value 0.988 | locus YPR111W, strain DBF20, stronger effect = lower value 0.986 | strain NNK1, stronger effect = lower value 0.992 | strain TSCII, stronger effect = lower value 0.996
